Screening results as filed in PubChem BioAssay.
KCNQ2 enhance = KCNQ2 (rat) channel potentiation | O88943 | CHO-K1 KCNQ2, FluxOR thallium flux fluorescence; active compounds read high | B-score at 10 µM | 310,000 tested, 0.54% active | AID 2239;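 active means fluorescence ratio B-score at least 3 SD of library B-scores, with initial fluorescence B-score within 3 of them, cut at about 5.3 in these data; same plate scores as AID 2156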;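 further: B-score of peak minus minimum over baseline fluorescence ratio after K+ and Tl+ stimulus; positive B-score means potentiation of KCNQ2 with more thallium influx and brighter signal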
KCNQ2 inh = blocks the rat KCNQ2 potassium channel | CHO-K1 KCNQ2, FluxOR thallium flux, 20 min; active compounds read low | B-score at 10 µM | 310,000 tested, 1.1% active;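 active means fluorescence ratio B-score at most minus 3 library SDs, with starting brightness B-score within 2 library SDs, cut at about -5.5 in these data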
KCNQ2 block conf = confirmation of rat KCNQ2 potassium channel inhibitors; shares compounds with KCNQ2 inh; KCNQ2-expressing cells, thallium flux, inhibition; active compounds read low; activity change, negative = inhibition, % at 10 µM; 1,000 tested, 57% active
KCNQ1 spec = KCNQ2 inhibitor that also affects human KCNQ1 channel. 1,000 tested, 15% active. activity change, negative = inhibition, % at 10 µM. shares compounds with KCNQ2 inh. KCNQ1-expressing cells, FluxOR thallium flux fluorescence; active compounds read low;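 active means activity change at least 3 SD of negative controls below their mean in both duplicate wells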;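 further: CHO cells stably transfected with KCNQ1 and depolarized by potassium stimulus; peak minus minimum fluorescence over baseline after thallium addition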
CHO Tl ctr = KCNQ2 inhibitor counter-screen hit in parental CHO cells; shares compounds with KCNQ2 inh; thallium flux counter-screen; active compounds read low; 1,000 tested, 14% active; activity change, % at 10 µM
KCNQ2 patch conf = blocks rat KCNQ2 current in automated patch clamp | shares compounds with KCNQ2 inh | KCNQ2-expressing cells | calls only at 10 µM | 550 tested, 49% active | AID 588531
Large screens that a line does not name were inactive (follow-up assays come after a bar, where shown). An excerpt weighted towards active compounds, which were near 1.6% of everything screened. Unless noted, how the calls were made is not given here.

CCOC(CCn1c(SCc2cccc([N+](=O)[O-])c2)nc2ccccc2c1=O)OCC	KCNQ2 inh -7.3 | KCNQ2 block conf inactive | KCNQ1 spec inactive | CHO Tl ctr inactive
CCCn1c2ccccc2c2cnn(CC(=O)NCCCN3C(C)CCCC3C)c(=O)c21 (centres undefined)	none
O=C(NC1c2ccccc2-c2ccccc21)N1CCCCC1	KCNQ2 inh -6.76 | KCNQ2 block conf -25.0% | KCNQ1 spec inactive | CHO Tl ctr inactive | KCNQ2 patch conf active
CSCCC(NC(=O)c1ccccc1Br)C(=O)N1CCC(C)CC1 (centres undefined)	KCNQ2 inh -12 | KCNQ2 block conf -36% | KCNQ1 spec -39% | CHO Tl ctr -30% | KCNQ2 patch conf active
Cc1ccn(CCNC(=O)C2CCC(=O)N(CCc3ccc(Cl)cc3)C2)n1 (centres undefined)	none
CCOC(=O)CCN(c1ccccc1)S(=O)(=O)c1ccc(-c2ccc(=O)[nH]n2)s1	none
Cc1ccc(S(=O)(=O)N2CCC(C(=O)OC(C)C(=O)NCc3ccccc3)CC2)cc1C (centres undefined)	none (no result: KCNQ2 enhance)
O=C(NCc1ccco1)c1ccc(-c2ccc(Cl)cc2)o1	none (no result: KCNQ2 enhance)
COc1ccccc1NC(=O)C(C)OC(=O)C1CCC(C(C)(C)C)CC1 (centres undefined)	KCNQ2 inh -8.4 | KCNQ2 block conf -31% | KCNQ1 spec inactive | CHO Tl ctr inactive | KCNQ2 patch conf inactive
Cc1ccccc1CSCc1nc(N)nc(Nc2ccccc2C)n1	none
Cc1cccc(N2C(=O)/C(=C\c3ccc(C(=O)O)cc3)c3ccccc3C2=O)c1	KCNQ2 inh -9.1 | KCNQ2 block conf -20% | KCNQ1 spec inactive | CHO Tl ctr inactive | KCNQ2 patch conf inactive
Cc1cccc(-c2nc(CN3CCCC(C(=O)NC4CCC(C)CC4)C3)c(C)o2)c1 (centres undefined)	KCNQ2 inh -9.6 | KCNQ2 block conf -26% | KCNQ1 spec inactive | CHO Tl ctr inactive | KCNQ2 patch conf active
COC(=O)Cc1c[nH]c2cccc(OCC(O)CN(Cc3ccc([N+](=O)[O-])cc3)C(C)(C)C)c12 (centres undefined)	KCNQ2 inh -8.5 | KCNQ2 block conf -20% | KCNQ1 spec inactive | CHO Tl ctr inactive | KCNQ2 patch conf active
CC1CN(C(=O)c2ccc(COc3ccc4ccccc4c3)o2)CC(C)O1 (centres undefined)	KCNQ2 inh -10 | KCNQ2 block conf inactive | KCNQ1 spec inactive | CHO Tl ctr inactive
Cc1ccc(N(CC(O)Cn2c3ccccc3c3ccccc32)S(C)(=O)=O)cc1 (centres undefined)	none (no result: KCNQ2 enhance)
O=[N+]([O-])c1ccc(Cl)c(/C=N/N2CCN(Cc3ccccc3Cl)CC2)c1	KCNQ2 inh -7.2 | KCNQ2 block conf inactive | KCNQ1 spec inactive | CHO Tl ctr inactive
CCC(C)NC(=O)NCc1ccccc1F (centres undefined)	none (no result: KCNQ2 enhance)
Cc1ccc(C(O)(CCN2CCCCC2)c2ccccc2)cc1 (centres undefined)	none (no result: KCNQ2 enhance)
CCOC(=O)c1c(C)n(-c2ccc(C)cc2)c2ccc(OCC(O)CNCCCO)cc12 (centres undefined)	KCNQ2 inh -10.9 | KCNQ2 block conf inactive | KCNQ1 spec inactive | CHO Tl ctr inactive
COCCn1cnc2c(c1=O)c1nc3ccccc3nc1n2/N=C/c1cccc(OC)c1	none (no result: KCNQ2 enhance)
CCCOc1ccc(-c2c(C(=O)N/N=C(\C)COc3ccccc3)nnn2-c2nonc2N)cc1	none (no result: KCNQ2 enhance)
CCCCc1ncc(CN2CCC(CC3CCCCO3)(C(=O)OCC)CC2)[nH]1 (centres undefined)	none
CC(Sc1nc2sc3c(c2c(=O)n1-c1ccccc1)CCCC3)C(=O)O (centres undefined)	none
O=C(CCl)N(CCc1ccccc1)CCc1ccccc1	none (no result: KCNQ2 enhance)
CN(C(=O)c1nn(C)c2c1CSc1ccccc1-2)c1ccccc1Cl	KCNQ2 inh -6.7 | KCNQ2 block conf -37% | KCNQ1 spec -40% | CHO Tl ctr -34% | KCNQ2 patch conf inactive
Cc1cc(C)c(NC(=O)/C(=C/c2ccccc2)c2ccccc2)c(C)c1	KCNQ2 inh -7.48 | KCNQ2 block conf inactive | KCNQ1 spec inactive | CHO Tl ctr inactive
CC(C)OCCCNC(=O)Cn1ccc2cc(S(=O)(=O)N3CCCCC3)ccc21	none (no result: KCNQ2 enhance)
CC(=O)N1c2ccc(S(=O)(=O)N3CCC(C(=O)NCc4ccccc4Cl)CC3)cc2CC1C (centres undefined)	none (no result: KCNQ2 enhance)
Brc1ccc(CSc2nccn2-c2ccccc2)cc1	none (no result: KCNQ2 enhance)
O=C(Nc1ccc(F)cc1)c1cc(-c2ccccn2)nc2c(Cl)cccc12	none
C=CCSc1nc2c(c(C3CC=CCC3)c1C#N)CCC2 (centres undefined)	KCNQ2 inh -12 | KCNQ2 block conf -32% | KCNQ1 spec -31% | CHO Tl ctr -22% | KCNQ2 patch conf inactive
CN(C)S(=O)(=O)c1ccc(NC(=O)COC(=O)CC2CC3CCC2C3)cc1 (centres undefined)	none (no result: KCNQ2 enhance)
O=C1c2ccccc2C(=O)C12OC(c1ccccc1)C1(C(=O)c3ccccc3C1=O)C2c1cccc([N+](=O)[O-])c1 (centres undefined)	none (no result: KCNQ2 enhance)
COc1cc(CNc2ncc(-c3ccc(Cl)cc3)n2C)cc(OC)c1OC	none (no result: KCNQ2 enhance)
